ALDH1A1 block: inhibitors of human aldehyde dehydrogenase 1A1; AID 1030; Purified ALDH1A1, NADH fluorescence, propionaldehyde substrate; P00352; Potency, µM (top dose mostly 75.3 µM), inactives show at the highest dose activity, negative = inhibition, most hits filed as inhibitors; 220,000 tested, 7.3% active;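 also: potency is read from the fitted curve at half-maximal effect; plate controls were no enzyme wells and a reference inhibitor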
Target sequence (P00352 whole entry, looked up): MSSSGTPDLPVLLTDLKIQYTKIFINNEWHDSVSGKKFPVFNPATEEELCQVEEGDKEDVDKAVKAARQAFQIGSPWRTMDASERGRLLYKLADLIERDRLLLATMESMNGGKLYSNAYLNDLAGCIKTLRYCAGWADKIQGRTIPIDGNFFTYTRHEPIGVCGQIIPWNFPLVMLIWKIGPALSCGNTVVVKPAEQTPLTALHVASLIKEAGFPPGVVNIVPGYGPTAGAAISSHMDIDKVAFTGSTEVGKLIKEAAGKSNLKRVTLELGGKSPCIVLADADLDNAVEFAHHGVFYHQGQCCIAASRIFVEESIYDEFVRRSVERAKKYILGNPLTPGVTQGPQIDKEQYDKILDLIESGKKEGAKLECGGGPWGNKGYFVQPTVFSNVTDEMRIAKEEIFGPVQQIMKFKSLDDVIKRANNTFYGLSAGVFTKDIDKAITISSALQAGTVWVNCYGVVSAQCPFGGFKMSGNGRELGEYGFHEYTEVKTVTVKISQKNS
PNC inhibitor: perinucleolar compartment assembly inhibition; PC3M PTB-GFP, PNC prevalence imaging, 16 h; stronger effect = lower value; activity change (PNC), negative = inhibition, % at 10 µM; 140,000 tested, 3.1% active; AID 2417;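 active = readout at or below -70, meaning at least 70% loss of cells showing the perinucleolar compartment, a nuclear body marking cancer cells; inconclusive = readout between -30 and a set limit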;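 also: plate controls were DMSO wells for no effect and camptothecin positive control wells for full effect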
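Read-out is percentage of cells bearing a perinucleolar compartment, from automated 20x imaging of fixed, Hoechst-stained PC3M PTB-GFP cells. Cells were seeded 4 h, then exposed 16 h to compound (23 nl of library stock) in duplicate plates.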
Lamin A splicing: changes lamin A minigene splicing in HeLa cells | AID 1487 | HeLa LMNA splicing GFP/RFP minigene ratio, 48 h | Potency, µM (series often up to 46.1 µM), for the others: top-dose ratio change, negative = inhibition, actives largely listed as inhibitors | 200,000 tested, 0.01% active; active = well fitted inhibition curve with a large enough effect in the signal ratio, with a control signal flat, not every such curve was filed as active; inconclusive = small, poorly fitted or top-dose-only effect, or effect the other way, or a change in a side signal; the % refers to the signal ratio; also: potency is read from the fitted curve at half-maximal effect
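S3 HeLa cells stably expressing lamin A-EGFP splicing minigene plus DsRed2, 600 cells/well, 48 h compound exposure at 37C. Laser-scanning cytometry; analysed as GFP (500-530 nm)/RFP (575-640 nm) total intensity ratio; 0.5% DMSO vehicle.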
KinaseGlo FLuc: blocks Kinase-Glo luciferase, a counter-screen artifact; 200,000 tested, 0.28% active; Potency, µM (highest dose often 38.3 µM), without a hit: at the highest dose activity change, negative = inhibition, usual class: inhibitors; AID 1379; Kinase-Glo luciferase, ATP luminescence, 8 min; Q27757; active = well fitted inhibition curve with a large enough effect; inconclusive = small, poorly fitted or top-dose-only effect; also: potency is read from the fitted curve at half-maximal effect; nearly all actives have a fitted effect of over 60% in size
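Luminescence was the read-out, taken after 8-minute incubation at ambient temperature. Luciferase turned over luciferin with 10 uM ATP in imidazole pH 7.2 buffer containing KCl, MgCl2, Tween 20 and BSA.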
HPGD inh: HPGD (human) dehydrogenase inhibition | AID 894 | Potency, µM, without a hit: at the top dose activity change, negative = inhibition, actives largely listed as inhibitors | purified HPGD, NADH fluorescence kinetic, PGE2 substrate | 150,000 tested, 4.3% active | P15428; also: potency is read from the fitted curve at half-maximal effect
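20 nM HPGD preincubated 15 min at room temperature with compound in 50 mM Tris-HCl pH 8, 0.01% Tween 20. Started with 1 mM NAD+ and 30 uM prostaglandin E2; NADH fluorescence (360/450 nm) read 5 times over 30-s intervals, last minus first.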
The depositor's hits bear a star; u = inconclusive; x = not tested or not shown; [ ] = remark or other dose. Shown are actives, neighbours in structure and some others; about 10% of the full set was active somewhere. Unless noted, calls follow the shape of the dose curve; as a rule, active = well fitted inhibition curve with a large enough effect (not every such curve was filed as active); inconclusive = small, poorly fitted or top-dose-only effect, or another doubt; inactive = no such curve, though single readings can be large or run the other way. Unless noted, % is scaled to controls: 0 for no effect and ±100 for the full control effect.

SMILES	ALDH1A1 block	PNC inhibitor	Lamin A splicing	KinaseGlo FLuc	HPGD inh
O=C1CC(c2ccccc2)CC(=O)C1CS(=O)(=O)c1ccccc1 (centres undefined)	11µM*	x	x	2%	x
O=[N+]([O-])c1ccc(N/N=C/c2ccc[nH]2)cc1	2%	-97*	u	u	14µM*
O=C(CSc1nc2ccccc2s1)NC(=O)NCc1ccco1	32µM*	-26	-2%	-1%	25µM*
COc1ccc(NC(=O)N2CCCC3(CCN(S(C)(=O)=O)CC3)C2)cc1	1%	x	x	-3%	3%
CCn1cc(-c2n[nH]c(=S)n2-c2ccc(C)cc2Br)c(=O)c2ccc(C)nc21	1%	x	x	x	x
CC(=O)OC1c2ccccc2C(=O)N1Cc1ccccc1Cl (centres undefined)	u	-15	-7%	3%	18µM*
Nc1nc(CSC(=S)N2CCCCC2)nc(Nc2ccccc2)n1	25µM*	x	x	4%	x
Cc1ccc(C)c(OCCCC(=O)Nc2ccc(N3CCOCC3)cc2)c1	-7%	-84*	-12%	-1%	-2%
c1cc(NNc2cccc(-c3nn[nH]n3)c2)cc(-c2nn[nH]n2)c1	u	x	x	1%[7.66 µM]	-5%
CN(Cc1ccco1)c1cc(-c2ccc3c(c2)OCO3)ncn1	u	x	28%	x	x
CCCOc1ccccc1C(=O)N1CCC(c2nc3ccccc3s2)CC1	x	x	-11%[46 µM]	x	x
Cc1ccc2c(c1)C(=O)C(=O)N2CC(=O)Nc1ccc(N2CCOCC2)cc1	8.9µM*	x	x	0%	x
COC(=O)[C@H](C)NC(=O)C/C=C\[C@@H](C)CO	8%[13.5 µM]	x	x	x	x
COc1cc(-c2nc(S(=O)(=O)c3ccc(Br)cc3)c(N3CCOCC3)o2)cc(OC)c1OC	x	x	-5%[46 µM]	x	x
CCOc1ccccc1CNC(=O)CCCN1C(=O)c2cccnc2Oc2ccc(Cl)cc21	x	x	1%[46 µM]	x	x
Cc1ccc(C)c(NC(=O)CN(C)C(=O)[C@@H](NC(=O)c2ccc(C(C)(C)C)cc2)C(C)C)c1	-6%	-98*	-6%	2%	-6%
CCC(=O)Nc1nnc(S(=O)(=O)N(C)Cc2ccccc2)s1	x	x	4%[46 µM]	x	x
CCCCn1c(SCN2C(=O)c3ccccc3C2=O)nc2cc(S(N)(=O)=O)ccc21	28µM*	-19	4%	12%	-14%
Cc1cccc(CNC(=O)c2ccc3oc(=O)n(Cc4ccccc4)c3c2)c1	x	x	-3%[46 µM]	x	x
CC(C)c1ccc(NC(=O)c2cnc3sc(N4CCOCC4)nn3c2=O)cc1	x	x	-14%[46 µM]	x	x
NCCC[C@@H](CC(=O)N[C@@H]1CCNC[C@H]1C(=O)N[C@H](CC(=O)N[C@@H](CCC(=O)O)CC(=O)O)Cc1c[nH]c2ccccc12)NC(=O)C[C@H](Cc1c[nH]c2ccccc12)NC(=O)[C@@H]1CNCC[C@H]1N	-14%	x	x	0%	-4%
Cc1c(NC(=O)/C(C#N)=C/c2ccc(-c3cccc(Cl)c3)o2)c(=O)n(-c2ccccc2)n1C	4%	-26	-17%	1%	18µM*
CC1CCN(c2c(NCC3CCC(C(=O)N4CCCC(C)C4)CC3)c(=O)c2=O)CC1 (centres undefined)	7%	41	-4%	-3%	0.63µM*
CCOC(=O)C1=C(C)NC(=S)N(C=O)C1c1ccccc1 (centres undefined)	2µM*	x	1%[46 µM]	3%	x
C/C(CCN1CCCCc2nc(C)c(C)cc21)=N\OC[C@@H](C)[C@H](OCc1ccccc1)C(C)C	-6%[13.5 µM]	x	x	x	x
SMILES	ALDH1A1 block	PNC inhibitor	Lamin A splicing	KinaseGlo FLuc	HPGD inh
CCN(CC)S(=O)(=O)c1ccc(Cc2ncc(C(F)(F)F)cc2Cl)s1	u	34	u	-2%	-17%
Cc1ccc(Cc2nc3ccccc3nc2SCC(=O)NCc2ccccc2Cl)cc1	x	x	-10%[46 µM]	x	x
Cc1cc(C)n2c(SCC(=O)Nc3ccc(F)cc3F)nnc2n1	u	x	u	0%	x
O=C(N/N=C/c1ccccc1OC(=O)c1ccc2c(c1)OCO2)c1cccc(F)c1	1%	20	u	0%	-2%
COC(=O)[C@@H](NC(=O)N1CCc2nc(-c3ccccc3)c3c(c2C1)CO[C@@H](C)C3)C(C)C	0%[13.5 µM]	x	6%[9.22 µM]	-13%[7.66 µM]	-13%
CCOC(=O)c1sc(=S)n(CC)c1NC(=O)CC	-11%	4	-6%	-1%	-5%
CS(=O)(=O)c1ccc2nc(NC(=O)CN3C(=O)C4CC=CCC4C3=O)sc2c1 (centres undefined)	13µM*	x	-1%[46 µM]	1%	x
CCCc1nn2c(=O)cc(COC(=O)c3ccc4c(c3)OCO4)nc2s1	x	x	1%[46 µM]	x	x
COC(=O)c1nnc(SC)nc1C(=O)OC	2%	x	x	-4%	-3%
CN(C)S(=O)(=O)c1cccc(NC(=S)N/N=C/C(c2ccccc2)c2ccccc2)c1	10µM*	9	-10%	-1%	18µM*
COc1ccc(-c2cc(C(=O)Nc3sc4c(c3C#N)CCCC4)c3ccccc3n2)cc1	u	u	u	-5%	u
CCNC(=O)/C(C#N)=C/c1c(N(Cc2ccccc2)Cc2ccccc2)nc2ccccn2c1=O	16µM*	-22	u	4%	-8%
Nc1ccccc1N=Nc1c(S(=O)(=O)O)cc2cc(S(=O)(=O)O)cc(O)c2c1O	8%[13.5 µM]	x	x	-11%[7.66 µM]	-6%
CC(C)CNC(=O)c1ccc(Cl)c(Cl)c1	11%	13	-2%	1%	22µM*
CC(C)(C)N1C(=O)[C@H]2[C@H]3[C@H](O)[C@H](O)C/C(=N/NC(=O)OCc4ccccc4)[C@H]3CC[C@@H]2C1=O	-17%[13.5 µM]	x	x	x	x
CC(=O)[C@H]1[C@@H]2C(=O)N(c3cccc(Cl)c3)C(=O)[C@@H]2[C@H]2c3ccccc3C=CN21	7.9µM*	77	11%	-4%	35µM*
O=C(COCc1cc(-c2ccc(F)cc2)on1)Nc1cc(Cl)cc(Cl)c1	x	x	-1%[46 µM]	x	x
Cc1ccc(OCCC(=O)OCC(=O)Nc2cc(S(=O)(=O)N(C)C)ccc2C)cc1	4µM*	x	-15%[46 µM]	2%	x
CC(C)[C@H](NS(=O)(=O)c1ccccc1)C(=O)OCC(=O)NC(=O)c1cccn1C	13µM*	-15	5%	u	-15%
O=C(Nc1nccs1)c1ccc(NC(=O)C2CC=CCC2C(=O)O)cc1 (centres undefined)	4µM*	x	x	-2%	x
O=C(COc1ccccc1)NN1C(=O)CSC1=S	0%	x	10%[9.22 µM]	0%	x
O=C(/C=C/c1cccc([N+](=O)[O-])c1)NC(=S)Nc1ccc(CN2CCOCC2)cc1	3.2µM*	u	-23%	6%	-12%
COc1ccc(OCC(=O)N2CCN(C(=O)c3ccco3)CC2)cc1	10µM*	-29	16%	2%	-9%
COC(=O)c1sccc1NC(=O)CSCC(=O)O	11%	x	18%[46 µM]	0%	x
Cc1ccc(S(=O)(=O)Nc2ccc(S(=O)(=O)Nc3ncccn3)cc2)cc1	u	u	1%	-3%	1%
SMILES	ALDH1A1 block	PNC inhibitor	Lamin A splicing	KinaseGlo FLuc	HPGD inh
CC(C)(C)NS(=O)(=O)c1cccc(S(=O)(=O)c2cccc(S(=O)(=O)NC(C)(C)C)c2)c1	5%	3	u	10%	20µM*
COc1ccc(C(=O)NC2CCCCCC2)cc1S(=O)(=O)N1CCCc2ccccc21	u	13	-23%	3%	-7%
CCOC(=O)c1nnn(-c2nonc2N)c1CN1CCCCCC1	2.2µM*	2	-1%	1%	-6%
CC(C)(C)OC(=O)NCCCCCc1nnc(SCC(=O)Nc2cccc(Cl)c2)o1	u	-10	u	3%	14µM*
CCCCn1c(SCc2ccc(C(=O)OC)o2)nc2cc(S(N)(=O)=O)ccc21	25µM*	-19	u	-3%	-25%
NCCC[C@@H](CC(=O)N[C@@H]1CCCC[C@H]1C(=O)N[C@H](CC(=O)N[C@@H](CCC(=O)O)CC(=O)O)Cc1c[nH]c2ccccc12)NC(=O)C[C@H](Cc1c[nH]c2ccccc12)NC(=O)[C@@H]1CCCC[C@H]1N	u	x	x	2%	-12%
